PubChem BioAssay (EPA / NIEHS)
Some compounds were tested as several samples or in several runs, with calls that do not always agree. The source made the active and inactive calls. The calls were made as follows: active = hit-call score of the fitted dose curve at least 0.9, where 1 is the maximum; inactive = score below 0.9.

Target: Heat shock factor protein 1 (Homo sapiens) (UniProt Q00613)
Assay: ATG_HSE_CIS: Attagene CIS-FACTORIAL HepG2 Assay for human Heat Shock Transcription Factor 1 (HSE) (AID 2282953)
Conditions: HepG2 HSE cis-reporter, Attagene RNA transcription; actives raise or lower the signal
Protocol: ATG_CIS is a cell-based, multiplexed-readout assay that uses HepG2, a human liver cell line, with measurements taken at 24 hours after chemical dosing in a 24-well plate.ATG_HSE_CIS is one of 52 assay component(s) measured or calculated from the ATG_CIS assay. It is designed to make measurements of mRNA induction, a form of inducible reporter, as detected with fluorescence intensity signals by Reverse transcription polymerase chain reaction (RT-PCR) and Capillary electrophoresis technology.Data from the assay component ATG_HSE_CIS was analyzed into 1 assay endpoint. This assay endpoint, ATG_HSE_CIS, was analyzed with bidirectional fitting relative to DMSO as the negative control and baseline of activity. Using a type of inducible reporter, measures of mRNA for gain or loss-of-signal activity can be used to understand the reporter gene at the transcription factor-level as they relate to the gene HSF1. Furthermore, this assay endpoint can be referred to as a primary readout, because this assay has produced multiple assay endpoints where this one serves a reporter gene function. To generalize the intended target to other relatable targets, this assay endpoint is annotated to the dna binding intended target family, where the subfamily is heat shock protein.
Human liver HepG2 cells are transiently transfected with multiple reporter transcription units (MRTUs) in 6-well plates using FuGene 6 reagent (Roche; 3 ml FuGene/1 mg DNA). The MRTU constructs are regulated by a cis-regulating element (promoter). […] A major difference between the CIS and TRANS system is that in CIS activities of endogenous TFs are measured, whereas the TRANS assay evaluates changes in activities of exogenous, chimeric NR-Gal4 proteins. […] At the end of 24 hour incubation, total RNA was isolated using TriZol reagent (Invitrogen). The isolated RNA is then reverse-transcribed using oligo(dT) primer and Mo-MLV reverse transcriptase (Invitrogen) with DNAse I (Ambion) treatment for 30 min. The one-tenth of the produced cDNA was amplified by PCR using Taq DNA polymerase (Invitrogen) and two reporter sequence-specific primers. The PCR products were fluorescently labeled by primer extension with 6-arboxyfluorescein (6-FAM) 5'-labeled reporter sequence-specific primer (2 min at 95 C, 20 s at 68 C and 10 min at 72 C) and these products were digested with 5U of HpaI (New England Biolabs) for 2h at 37 C. The fragments were purified using Qiaquick PCR columns (Qiagen), analyzed on an ABI 3130xL genetic analyzer (Applied Biosystems) with peak positions identified by using a set of X-rhodamine (ROX)-labeled MapMarker1000 molecular weight standards (BioVentures). The raw capillary electrophoresis data was processed using Attagraph software (Attagene).

Heat shock factor protein 1 (Homo sapiens), sequence (Q00613 whole entry, looked up): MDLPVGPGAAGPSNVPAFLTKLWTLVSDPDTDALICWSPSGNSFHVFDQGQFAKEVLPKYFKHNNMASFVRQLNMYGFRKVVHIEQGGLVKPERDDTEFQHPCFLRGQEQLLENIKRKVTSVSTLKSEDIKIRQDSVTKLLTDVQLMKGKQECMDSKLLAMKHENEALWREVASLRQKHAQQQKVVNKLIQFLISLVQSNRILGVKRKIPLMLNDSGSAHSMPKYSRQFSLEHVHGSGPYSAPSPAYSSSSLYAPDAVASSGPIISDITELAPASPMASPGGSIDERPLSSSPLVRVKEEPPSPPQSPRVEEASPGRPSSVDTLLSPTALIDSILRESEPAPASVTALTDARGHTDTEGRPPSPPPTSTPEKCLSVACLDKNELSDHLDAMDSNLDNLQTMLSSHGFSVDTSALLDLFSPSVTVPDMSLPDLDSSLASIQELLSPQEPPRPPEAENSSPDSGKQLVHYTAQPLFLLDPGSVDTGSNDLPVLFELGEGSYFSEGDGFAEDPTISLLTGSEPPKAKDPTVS

Row | SMILES | outcome | AC50
1 | CC(C)(C)c1ccc(CCC=O)cc1 | inactive | –
2 | CCC(=O)C=Cc1ccc(OC)cc1 | – | 145 µM (active)
3 | COC(=O)C(F)(F)C(F)(F)C(F)(F)F | inactive | –
4 | O=C(Nc1ccc(Cl)c(Cl)c1)c1cc(Cl)cc(Cl)c1O | – | 52 µM (active)
5 | Nc1cc(Cl)c(-c2cc(Cl)c(N)cc2Cl)cc1Cl | – | 18.1 µM (active)
6 | CCCCCCCCC(C)=O | inactive | –
7 | CC(C)(O)C(=O)c1ccccc1 | inactive | –
8 | OCC1CCC(CO)CC1 (stereo not given) | inactive | –
9 | CCN(CCC#N)c1ccccc1 | inactive | –
10 | CCCCCCc1ccc(N)cc1 | inactive | –
11 | CCCCCCCCCCCCCCCC(=O)OC | inactive | –
12 | Cc1ccc(C)c(S(=O)(=O)O)c1 | inactive | –
13 | NNC(=O)CCCCC(=O)NN | inactive | –
14 | O=C1c2ccc(O)c(O)c2C(=O)c2c(O)ccc(O)c21 | inactive | –
15 | CCCCCCCC(OC)OC | inactive | –
16 | CNNCc1ccc(C(=O)NC(C)C)cc1 | inactive | –
17 | O=C(O)C(F)(F)OC(F)(F)C(F)(F)OC(F)(F)C(F)(F)OC(F)(F)C(F)(F)C(F)(F)C(F)(F)F | inactive | 23.7 µM (active)
18 | NCc1cccc(CN)c1 | inactive | –
19 | COc1cc(OC)nc(NC(=O)NS(=O)(=O)Nc2ccccc2C(=O)N(C)C)n1 | inactive | –
20 | N=C(N)c1ccc(OCCCCCOc2ccc(C(=N)N)cc2)cc1 | inactive | –

Row | SMILES | outcome | AC50
21 | CCN(CC)CC | inactive | –
22 | C=CCOCC(CO)(CO)CO | inactive | –
23 | Clc1ccc2c(Cl)ccnc2c1 | inactive | –
24 | Nc1ccn([C@@H]2O[C@H](CO)[C@@H](O)C2O)c(=O)n1 (stereo not given in full) | inactive | –
25 | O=S(=O)(O)c1ccc2cc(O)ccc2c1 | inactive | –
26 | O=CC(F)(F)C(F)(F)C(F)(F)C(F)F | inactive | –
27 | CC[N+](CC)(CC)Cc1ccccc1 | inactive | –
28 | CC(C)(C)c1ccc(O)c(O)c1 | – | 133 µM (active) [middle of 5 runs]
29 | COc1ccccc1NC(=O)c1cc2ccccc2cc1O | – | 57.3 µM (active)
30 | CCOCCOCC | inactive | –
31 | CCOC(=O)CN[C@@H](C(=O)N1CC[C@H]1C(=O)NCc1ccc(/C(N)=N/O)cc1)C1CCCCC1 | inactive | –
32 | CC(C)(C)C1CCCCC1O (stereo not given) | inactive | –
33 | O=C(O)CCC(F)(F)C(F)(F)C(F)(F)C(F)(F)C(F)(F)C(F)(F)F | inactive | –
34 | CCCCCCOC(=O)c1ccc(O)cc1 | – | 60.8 µM (active)
35 | OCCN1CN(CCO)CN(CCO)C1 | – | 178 µM (active)
36 | CCCCCCC(C)(C)C(=O)O | – | 187 µM (active)
37 | FC(F)(F)C(F)(F)C(F)(F)Br | inactive | –
38 | Cc1ccccc1C(OCCN(C)C)c1ccccc1 (stereo not given) | inactive | –
39 | CCCCCCCCCCCCCCC | inactive | –
